Laboratory results as given in PubChem BioAssay (EPA / NIEHS).
Some compounds were tested as several samples or in several runs, with calls that do not always agree. Calls of active or inactive are those of the source. The calls were made as follows: active = hit-call score of the fitted dose curve at least 0.9, where 1 is the maximum; inactive = score below 0.9.

assay: APR_HepG2_MitoMembPot_72hr: Apredica 72-hour HepG2 Assay for Mitochondrial Membrane Potential (AID 2282917); details: imaging, actives raise or lower the signal
In short: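 HepG2 cells exposed 72 h to compounds at 0.39–200 uM (0.5% v/v DMSO, duplicates); MitoTracker Red CMXRos 250 nM loaded 30 min before 3.7% formaldehyde fixation, imaged by HCS fluorescence. Bidirectional fit versus DMSO.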

SMILES | AC50 | outcome
CON(C)C(=O)Nc1ccc(Cl)c(Cl)c1 | 23.1 µM (active) | 
N#Cc1nn(-c2c(Cl)cc(C(F)(F)F)cc2Cl)c(N)c1S(=O)C(F)(F)F (configuration not stated) |  | inactive
CCOC(=O)C(Cl)Cc1cc(-n2nc(C)n(C(F)F)c2=O)c(F)cc1Cl (configuration not stated) |  | inactive
N#Cc1cc(Br)c(O)c(Br)c1 |  | inactive
CCCC1COC(Cn2cncn2)(c2ccc(Cl)cc2Cl)O1 (configuration not stated) |  | inactive
CC(Oc1ccc(Cl)cc1Cl)C(=O)O (configuration not stated) |  | inactive
CO/C=C(/C(=O)OC)c1ccccc1Oc1cc(Oc2ccccc2C#N)ncn1 | 164 µM (active) | inactive
OC(c1ccc(Cl)cc1)(c1cncnc1)c1ccccc1Cl (configuration not stated) |  | inactive
COc1cnc(OC)n2nc(NS(=O)(=O)c3c(OCC(F)F)cccc3C(F)(F)F)nc12 |  | inactive
CCCN(CCC)c1c([N+](=O)[O-])cc(S(N)(=O)=O)cc1[N+](=O)[O-] |  | inactive
COC(=O)c1ccccc1C(=O)OC |  | inactive
COc1nc(C)nc(NC(=O)NS(=O)(=O)c2ccccc2Cl)n1 |  | inactive
COP(N)(=O)SC (configuration not stated) |  | inactive
Cc1cc(Cl)ccc1OCC(=O)O |  | inactive
C=CCC1=C(C)C(OC(=O)C2C(C=C(C)C)C2(C)C)CC1=O (configuration not stated) |  | inactive
CCCCNC(=O)OCC#CI |  | inactive
CN(C)C(=S)SSC(=S)N(C)C |  | inactive
CCOc1cc(Oc2ccc(C(F)(F)F)cc2Cl)ccc1[N+](=O)[O-] |  | inactive
O=C(O)c1nc(Cl)ccc1Cl |  | inactive
CCOP(=S)(OCC)SCn1c(=O)oc2cc(Cl)ccc21 |  | inactive
CCCCNC(=O)n1c(NC(=O)OC)nc2ccccc21 |  | inactive
